# Experimental data from PubChem BioAssay (NCATS).
# Where “and” joins values, the source holds several entries; their conditions need not be identical. Equal values may be shown once. A number with no mark means an inactive call. Records with an inconclusive call do not appear. Calls of active or inactive are those of the source. The call rests on the fitted dose curve; in most records, active means well fitted curve in the direction sought with a large enough effect; inconclusive means small, poorly fitted or top-dose-only effect, or another doubt; inactive means no such curve, though single readings can be large; an effect the other way counts as inactive or inconclusive.
# Biological target: Cytochrome P450 2D6 (Homo sapiens) (UniProt P10635)
# Assay: qHTS Assay for Inhibitors and Substrates of Cytochrome P450 2D6 (AID 891); further: nearly all actives have a fitted effect of over 60% in size; further: potency means the concentration at half of the fitted maximal effect;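 on activity change, negative = inhibition: luciferin methyl ether substrate demethylated by CYP2D6 with NADPH regeneration; on the % scale 0 is the no-effect control and ±100 the full control effect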
# Conditions: recombinant CYP2D6, luciferin-ME EGE luminescence; series mostly up to 57.1 µM; activity change, negative = inhibition: at the top concentration
# Method in brief: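 Human CYP2D6 (5 nM) with 30 uM Luciferin-ME EGE (at Km) in 100 mM KPO4, compound preincubated 10 min, then NADPH regeneration system for 60 min at room temperature. Luciferin read by luminescence; normalized to 1.43 uM quinidine.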
# Cytochrome P450 2D6 (Homo sapiens), sequence (P10635 whole entry, looked up): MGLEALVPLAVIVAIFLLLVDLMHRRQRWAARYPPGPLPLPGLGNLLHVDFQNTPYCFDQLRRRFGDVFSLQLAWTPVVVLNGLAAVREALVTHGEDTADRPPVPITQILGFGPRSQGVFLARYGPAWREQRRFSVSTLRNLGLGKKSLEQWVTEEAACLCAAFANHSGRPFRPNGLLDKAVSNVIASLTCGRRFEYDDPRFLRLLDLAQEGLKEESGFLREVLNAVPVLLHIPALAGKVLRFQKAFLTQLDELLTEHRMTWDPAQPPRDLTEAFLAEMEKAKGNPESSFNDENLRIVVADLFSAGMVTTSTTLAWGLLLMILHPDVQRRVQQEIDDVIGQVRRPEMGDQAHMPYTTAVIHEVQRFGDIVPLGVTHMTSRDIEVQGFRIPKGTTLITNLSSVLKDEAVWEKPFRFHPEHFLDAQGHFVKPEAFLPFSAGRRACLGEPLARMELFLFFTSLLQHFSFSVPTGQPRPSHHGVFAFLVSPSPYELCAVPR
SMILES,"activity change, negative = inhibition [%]",Potency
CNC(=O)OCC[N+](C)(C)C,14.6,–
Cc1cc(C)cc(C(=O)OC2C[C@H]3CC[C@@H](C2)N3C)c1 (stereo not given in full),–,0.251 µM (active)
CCCN(CCC)[C@H]1CCc2c(F)ccc(O)c2C1,–,631 nM (active) and 1.58 µM (active)
C[N+](C)(C)CC#CCN1CCCC1=O,–,3.98 µM (active)
O=c1ccc2[nH]cc(C3=CCNCC3)c2[nH]1,–,2.51 µM (active)
Clc1cc(I)cc(Cl)c1NC1=NCCN1,–,3.98 µM (active)
CCCN(CCC)[C@@H]1CCc2cccc(O)c2C1,–,3.16 µM (active) and 794 nM (active)

# Biological target: Cytochrome P450 2C19 (Homo sapiens) (UniProt P33261)
# Assay: qHTS Assay for Inhibitors and Substrates of Cytochrome P450 2C19 (AID 899); further: nearly all actives have a fitted effect of over 60% in size; further: potency means the concentration at half of the fitted maximal effect; on activity, negative = inhibition: on the % scale 0 is the no-effect control and ±100 the full control effect
# Conditions: recombinant CYP2C19, luciferin-H EGE luminescence; series mostly up to 57.1 µM; activity, negative = inhibition: at the top concentration
# Method in brief: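 Luminescence readout of luciferin formed from 10uM Luciferin-H EGE (KM level) by 5 nM CYP2C19 in 50mM KPO4. 60 min NADPH-driven reaction at 37C after 10 min compound preincubation; data scaled to 57uM ketoconazole inhibition.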
# Cytochrome P450 2C19 (Homo sapiens), sequence (P33261 whole entry, looked up): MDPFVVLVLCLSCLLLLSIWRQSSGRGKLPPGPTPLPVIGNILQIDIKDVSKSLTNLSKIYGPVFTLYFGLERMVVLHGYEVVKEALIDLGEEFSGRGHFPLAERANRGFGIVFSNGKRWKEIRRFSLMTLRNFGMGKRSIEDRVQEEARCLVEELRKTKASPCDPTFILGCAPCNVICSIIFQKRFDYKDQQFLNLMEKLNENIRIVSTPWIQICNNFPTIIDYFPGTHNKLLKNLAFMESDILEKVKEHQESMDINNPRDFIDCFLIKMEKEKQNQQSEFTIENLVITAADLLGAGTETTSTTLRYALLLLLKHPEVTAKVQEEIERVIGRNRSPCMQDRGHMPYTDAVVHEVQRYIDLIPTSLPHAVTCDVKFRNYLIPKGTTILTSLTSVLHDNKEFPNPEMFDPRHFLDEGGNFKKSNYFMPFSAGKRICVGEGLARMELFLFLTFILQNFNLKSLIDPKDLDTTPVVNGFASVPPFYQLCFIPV
SMILES,"activity, negative = inhibition",Potency
O=P(O)(O)C(Cl)(Cl)P(=O)(O)O,76.3%,–
CCC1(C)CC(=O)NC(=O)C1,45.9% [at 25.6 µM],–
O=c1ccc2[nH]cc(C3=CCNCC3)c2[nH]1,–,126 nM (active)

# System: not listed separately
# Assay: Confirmation and Secondary Assay for Modulators of Hemoglobin Beta Chain Splicing at IVS2 654 locus (AID 910);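 further: HeLa cells stably carrying EGFP split by mutant beta-globin IVS2-654 intron; per-well total GFP intensity by laser scanning cytometry after 2-day treatment; % of control where 0% means no effect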
# Conditions: HeLa EGFP-654 splicing reporter, GFP fluorescence, 48 h; series mostly up to 46.1 µM; activation (splicing correction): at the top concentration
# Method in brief: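 Readout: per-well total peak green fluorescence (488 nm ex, 500–520 nm em) from objects 5–250 µm, reflecting correct splicing of an EGFP-654 reporter. Compounds were applied for 2 days at 37 °C to overnight-plated HeLa EGFP-654 cells; controls were DMSO and 500 nM IVS2-654 PNA.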
row,SMILES,activation (splicing correction) [%]
1,C[CH2][Hg][S]c1ccccc1C(=O)O,-6.02
2,ClC1C(Cl)C(Cl)C(Cl)C(Cl)C1Cl (stereo not given),3.77
3,OC1CCCCC1N1CCC(c2ccccc2)CC1 (stereo not given),-1.97
4,[Cl-].[Cl-].[Hg+2],-1.57
5,CCCC(C)C1(CC)C(=O)NC(=O)NC1=O (stereo not given),1.37

# System: not listed separately
# Assay: qHTS Assay for Identification of Small Molecule Agonists for Thrombopoietin (TPO) Signaling Pathway (AID 917); further: on the % scale 0 is the no-effect control and ±100 the full control effect
# Conditions: TPO signaling pathway reporter cells, agonist qHTS; series mostly up to 38.5 µM; activity, positive = activation: at the top concentration
# Method in brief: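 We measured Glycoprotein IIb promoter–luciferase output in IL-3-starved Ba/F3 murine cells expressing the human TPO receptor after 24 hrs at 37 C with compounds and 26 pM TPO.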
SMILES,"activity, positive = activation",Potency
NCCc1c[nH]c2ccc(C(N)=O)cc12,-10.8%,–
CCCN(CCC)CCc1ccc(O)c(O)c1,-19.3%,–
O=P(O)(O)C(Cl)(Cl)P(=O)(O)O,-20.3%,–
CC(=O)NBr,4.5%,–
Clc1ccc(N2C[C@H]3CC[C@@H](C2)N3)nn1,-5.28%,–
CCN(CCCl)Cc1ccccc1Br,-16.6%,–
CNC(=O)OCC[N+](C)(C)C,"-0.657% [at 38.5 µM, stimulated with TPO at its EC50]",–
C[C@@H]1[C@@H]2Cc3ccc(O)cc3[C@@]1(C)CCN2CC1CC1,2.77%,–
NC(N)=NOCC[C@H](N)C(=O)O,-14.7%,–
N#CCCN,-23.6%,–
COc1ccc2[nH]c3c(c2c1)CCNC3,-20%,–
NCCc1ccc(S(=O)(=O)F)cc1,-21.7%,–
C[N+](C)(C)CC#CCOC(=O)Nc1cccc(Cl)c1,-22%,–
CCCN(CCC)[C@H]1CCc2c(F)ccc(O)c2C1,–,inactive
CN1CCc2cccc(Cl)c2CC1,1.02%,–
OCc1cnc[nH]1,-12.6%,–
C[N+](C)(C)CC#CCN1CCCC1=O,-14.7%,–
C[N+](C)(C)CCOC(=O)CBr,-18.3%,–
c1ccc2c(N3CCNCC3)cccc2c1,12.5%,–
CC(C)NP(=O)(NC(C)C)OP(=O)(NC(C)C)NC(C)C,-10.1%,–
c1ccc2cc(CC3=NCCN3)ccc2c1,-11.8%,–
C[C@H](N)CN1CCc2ccc(Br)cc21,-10.1%,–
Clc1cc(I)cc(Cl)c1NC1=NCCN1,-26%,–
Cc1sc2ccccc2c1CC1=NCCN1,3.11%,–
CCCN(CCC)[C@@H]1CCc2cccc(O)c2C1,–,inactive
